Assay outcomes: PubChem BioAssay, Center for Chemical Genomics, University of Michigan
This is one part of a sample in which hits are shown more often than they occur.
Dicer inh = blocks human Dicer maturation of pre-miR-21; Q9UPY3; cat-ELCCA pre-miR-21 Dicer processing, chemiluminescence; hits give high values; z-score at 25 µM; actives 6% (n = 47,000); AID 1347074; in the data active = z-score above about 3, passing the limit was not always enough;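 also: plate controls were vehicle for no effect and no enzyme for full effect; higher signal means more uncleaved substrate so more Dicer inhibition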
* marks the source's active call; other numbers are inactive results.

`O=S(=O)(c1ccccc1)c1ccc(S(=O)(=O)N2CCOCC2)s1` gave Dicer inh -0.55.
Clc1ccc2c(c1)C1C=CCC1C(c1ccccc1)N2 (centres undefined) was read as Dicer inh 22.9.
Screening CCOc1cc(C2C(C(=O)OCCOC)=C(C)NC3=C2C(=O)CC(c2cccs2)C3)ccc1O (centres undefined) returned Dicer inh 3.32*.
`COc1ccc(-n2cc(C#N)c(=O)n(Cc3ccccc3)c2=O)cc1` gave Dicer inh 1.86.
CCOC(=O)c1cncc(C#CCOC(=O)c2ccc(Cl)cn2)c1 was read as Dicer inh -0.84.
Screening CCOC(=O)c1cc2n(n1)C(C(F)(F)F)CC(c1ccccc1)N2 (centres undefined) returned Dicer inh 2.8.
`Cc1nc(-c2cccs2)sc1C(=O)NNC(=O)Nc1ccc(Cl)cc1` gave Dicer inh 0.9.
Cc1ccnc(NC(c2ccc(N(C)C)cc2)c2ccc3ccc(C)nc3c2O)c1 (centres undefined) was read as Dicer inh 1.03.
COc1cc(C2SCCS2)cc(Br)c1OS(=O)(=O)c1ccc(Cl)cc1 was read as Dicer inh -2.24.
Screening CCOC(=O)c1sc(NC(=O)C2COc3ccccc3O2)c(C(=O)OCC)c1C (centres undefined) returned Dicer inh 3.29*.
For S=C(NNc1c(Cl)cncc1Cl)Nc1ccc(Cl)cc1Cl the results were Dicer inh 6.72*.
`COC(=O)/C=C1\SC(=Nc2ccc(Cl)cc2)N(c2ccc(Cl)cc2)C1=O` gave Dicer inh -1.82.
For O=c1c2c(-c3ccccc3)csc2ncn1Cc1c(F)cccc1Cl the results were Dicer inh 4.05.
CC(C)CNC(=O)Cn1cnc2c1c(=O)n(C)c(=O)n2C was read as Dicer inh 0.1.
Nc1ccccc1SC(C[N+](=O)[O-])c1ccc(Cl)cc1 (centres undefined) was read as Dicer inh 10.7.
CCOC(=O)C1=C(C)Nc2nnnn2C1c1ccccc1 (centres undefined) was read as Dicer inh 3.06*.
For FC(F)(F)c1cccc(N=Cc2c(-c3ccccc3)nc3n2CCS3)c1 the results were Dicer inh 2.74.
Screening COCC(C)NC(=O)c1cc2c(C)cc(C)cc2[nH]1 (centres undefined) returned Dicer inh -2.78.
Screening C=CCOC(=O)C1=C(C)NC2=C(C(=O)CCC2)C1c1cccc(OC)c1OC (centres undefined) returned Dicer inh -0.58.
`Cc1ccnc(Nc2nc(-c3ccc(O)cc3)cs2)c1` gave Dicer inh 4.49.
`O=C1CCCC2=C1C(c1ccc3c(c1)OCO3)n1nc(-c3cccc(Cl)c3)nc1N2` (centres undefined) gave Dicer inh 4.07*.
CCCCc1n(CC(=O)c2ccccc2)c2ccccc2[n+]1C was read as Dicer inh 0.12.
For O=C1c2ccccc2S(=O)(=O)N1c1ccc(Cl)cc1 the results were Dicer inh 1.27.
For CCOc1ccc2c(=O)c(Oc3ccccc3Cl)coc2c1 the results were Dicer inh 0.32.
Screening CCCC(=O)N(c1ccc2oc(=O)sc2c1)S(=O)(=O)c1ccc(Cl)cc1 returned Dicer inh 2.07.
Screening COc1ccc(S(=O)(=O)Nc2cc(Cl)c3oc(=O)sc3c2)cc1 returned Dicer inh 8.94*.
`O=C(NCC1CCCO1)c1nn2c(C(F)(F)F)c3c(nc2c1Cl)-c1ccccc1CC3` (centres undefined) gave Dicer inh 2.86.
COc1ccc(C2Nc3ccccc3NC3=C2C(=O)CC(c2cccs2)C3)cc1 (centres undefined) was read as Dicer inh 23.9.
Screening CCOC(=O)CNC(=O)c1ccccc1 returned Dicer inh 2.8.
`Cc1c(S(=O)(=O)c2ccc(Cl)cc2)csc1C(=O)Nc1ccc(N2CCOCC2)c(Cl)c1` gave Dicer inh -1.89.
For Cc1ccc(Cn2nnc(-c3cc(C(F)(F)F)cc(C(F)(F)F)c3)n2)cc1 the results were Dicer inh -0.57.
`CC(C)(C)C(=O)C(C#N)=C1SCCCS1` gave Dicer inh -1.82.
Cc1onc(-c2c(Cl)cccc2Cl)c1NC(=O)NNc1c(F)cccc1Cl was read as Dicer inh 0.23.
Screening CC(C)(C)NC(=S)NN1C2CSC1CS2 returned Dicer inh -4.86.
O=C(NNS(=O)(=O)c1ccc(-c2ccccn2)s1)Nc1cccc(Cl)c1 was read as Dicer inh 4.04*.
Screening COC(=O)c1cc(=O)n(-c2ccccc2C(F)(F)F)[nH]1 returned Dicer inh 3.23*.
`Fc1ccccc1CN1CCN(C2CCN(Cc3ccccc3)CC2)CC1` gave Dicer inh -1.22.
Cc1cc(C)c2c(c1)-c1cc(C)nn1C(c1cccc(O)c1)N2 (centres undefined) was read as Dicer inh 1.25.
For CSc1ccc(NC(=O)c2cc3c4c(sc3nc2N)CCCC4)cc1 the results were Dicer inh -1.07.
For Cc1cc(C)c2c(c1)-c1cc(C)nn1C(c1cccs1)N2 (centres undefined) the results were Dicer inh -1.88.
